In PubChem BioAssay:
Active and inactive are the calls of the source. Rule as the data show it, unless noted: active = inhibition above about 30%; inactive = the rest.

Key:
[1] = biological target: Nuclear receptor coactivator 3 (Homo sapiens) (UniProt Q9Y6Q9); test: NCOA3 GAL4-fusion reporter inhibition – cell-based, luminescence, quadruplicate, confirmation (AID 588792;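 active = mean inhibition over 43.08%, the solvent-only control mean plus 3 SD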;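 also: 0% = DMSO treated cells and 100% = gossypol at 36 µM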); conditions: HEK293 GAL4-SRC3 luciferase reporter, at 3.6 µM, hits give high values
[2] = system: transactivating tegument protein VP16 (Human herpesvirus 1), Gal4-VP16 luciferase reporter; test: repression of VP16-driven luciferase reporter – cell-based, luminescence, high throughput, counter-screen for SRC3 inhibitor project (AID 588794); conditions: mammalian cells, at 3.6 µM, hits give high values
[3] = biological target: Nuclear receptor coactivator 1 (Homo sapiens) (UniProt Q15788); test: NCOA1 GAL4-fusion reporter inhibition – cell-based, luminescence, quadruplicate, confirmation (AID 588820;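 active = mean inhibition above 46.68%, the untreated control wells mean plus 3 SD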;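 also: 0% = DMSO wells and 100% = gossypol 36 µM treated wells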); conditions: HEK293 GAL4-SRC1 luciferase reporter, at 3.6 µM, hits give high values
[4] = repression of VP16-driven luciferase reporter – cell-based, luminescence, high throughput, counter-screen for SRC1 inhibitor project (AID 588824; in the data active = inhibition above about 25%); conditions: cell-based VP16 transactivation luciferase luminescence; at 3.6 µM; hits give high values
[5] = StAR promoter reporter inhibitors, counter-screen for LRH-1 inverse agonist project, cell-based, luminescence, high throughput (AID 651611; in the data active = inhibition above about 28%); conditions: StAR promoter luciferase reporter counterscreen, at 3.6 µM, hits give high values
[6] = biological target: Nuclear receptor subfamily 5 group A member 2 (Homo sapiens) (UniProt O00482); test: NR5A2 activity suppression in reporter cells – cell-based, luminescence, confirmation (AID 651613; in the data active = inhibition above about 42%;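 also: HEK293T cells co-transfected with LRH-1 and StAR promoter luciferase reporter; 0% = vehicle wells and 100% = parental cells lacking receptor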); conditions: cell-based LRH-1 luciferase reporter, inverse agonism; at 3.6 µM; hits give high values
[7] = biological target: Steroidogenic factor 1 (Homo sapiens) (UniProt Q13285); test: inverse agonism at SF1 nuclear receptor – cell-based, luminescence, high throughput, counter-screen for LRH-1 inverse agonist project (AID 651614; in the data active = inhibition above about 44%;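 also: cells cotransfected with StAR promoter reporter and SF1 expression vector; 0% = vehicle on cells with receptor and 100% = vehicle on cells lacking receptor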); conditions: cell-based SF1 luciferase reporter, at 3.6 µM, hits give high values
[8] = compounds suppressing VP16-driven luciferase signal – cell-based, luminescence, high throughput, counter-screen for LRH-1 inverse agonist project (AID 651615; in the data active = inhibition above about 33%); conditions: Gal4-VP16 luciferase reporter cells, at 3.6 µM, hits give high values

Measured: inhibition

Chain of Steroidogenic factor 1 (Homo sapiens) (Q13285 whole entry, looked up, the tested form may be a part): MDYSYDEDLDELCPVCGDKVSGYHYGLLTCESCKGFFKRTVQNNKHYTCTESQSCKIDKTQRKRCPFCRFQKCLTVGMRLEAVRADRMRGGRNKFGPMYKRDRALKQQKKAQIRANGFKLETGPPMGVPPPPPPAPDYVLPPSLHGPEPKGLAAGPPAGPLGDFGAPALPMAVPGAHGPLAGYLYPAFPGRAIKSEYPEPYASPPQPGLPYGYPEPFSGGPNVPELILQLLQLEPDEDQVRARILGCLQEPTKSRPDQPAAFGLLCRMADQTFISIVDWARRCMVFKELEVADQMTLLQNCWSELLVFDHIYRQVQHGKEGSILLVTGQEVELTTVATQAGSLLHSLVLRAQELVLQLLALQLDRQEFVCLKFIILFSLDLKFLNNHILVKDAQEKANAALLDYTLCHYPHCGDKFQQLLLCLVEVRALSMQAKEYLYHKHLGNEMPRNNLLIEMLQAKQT
Chain of Nuclear receptor coactivator 3 (Homo sapiens) (Q9Y6Q9 whole entry, looked up, the tested form may be a part): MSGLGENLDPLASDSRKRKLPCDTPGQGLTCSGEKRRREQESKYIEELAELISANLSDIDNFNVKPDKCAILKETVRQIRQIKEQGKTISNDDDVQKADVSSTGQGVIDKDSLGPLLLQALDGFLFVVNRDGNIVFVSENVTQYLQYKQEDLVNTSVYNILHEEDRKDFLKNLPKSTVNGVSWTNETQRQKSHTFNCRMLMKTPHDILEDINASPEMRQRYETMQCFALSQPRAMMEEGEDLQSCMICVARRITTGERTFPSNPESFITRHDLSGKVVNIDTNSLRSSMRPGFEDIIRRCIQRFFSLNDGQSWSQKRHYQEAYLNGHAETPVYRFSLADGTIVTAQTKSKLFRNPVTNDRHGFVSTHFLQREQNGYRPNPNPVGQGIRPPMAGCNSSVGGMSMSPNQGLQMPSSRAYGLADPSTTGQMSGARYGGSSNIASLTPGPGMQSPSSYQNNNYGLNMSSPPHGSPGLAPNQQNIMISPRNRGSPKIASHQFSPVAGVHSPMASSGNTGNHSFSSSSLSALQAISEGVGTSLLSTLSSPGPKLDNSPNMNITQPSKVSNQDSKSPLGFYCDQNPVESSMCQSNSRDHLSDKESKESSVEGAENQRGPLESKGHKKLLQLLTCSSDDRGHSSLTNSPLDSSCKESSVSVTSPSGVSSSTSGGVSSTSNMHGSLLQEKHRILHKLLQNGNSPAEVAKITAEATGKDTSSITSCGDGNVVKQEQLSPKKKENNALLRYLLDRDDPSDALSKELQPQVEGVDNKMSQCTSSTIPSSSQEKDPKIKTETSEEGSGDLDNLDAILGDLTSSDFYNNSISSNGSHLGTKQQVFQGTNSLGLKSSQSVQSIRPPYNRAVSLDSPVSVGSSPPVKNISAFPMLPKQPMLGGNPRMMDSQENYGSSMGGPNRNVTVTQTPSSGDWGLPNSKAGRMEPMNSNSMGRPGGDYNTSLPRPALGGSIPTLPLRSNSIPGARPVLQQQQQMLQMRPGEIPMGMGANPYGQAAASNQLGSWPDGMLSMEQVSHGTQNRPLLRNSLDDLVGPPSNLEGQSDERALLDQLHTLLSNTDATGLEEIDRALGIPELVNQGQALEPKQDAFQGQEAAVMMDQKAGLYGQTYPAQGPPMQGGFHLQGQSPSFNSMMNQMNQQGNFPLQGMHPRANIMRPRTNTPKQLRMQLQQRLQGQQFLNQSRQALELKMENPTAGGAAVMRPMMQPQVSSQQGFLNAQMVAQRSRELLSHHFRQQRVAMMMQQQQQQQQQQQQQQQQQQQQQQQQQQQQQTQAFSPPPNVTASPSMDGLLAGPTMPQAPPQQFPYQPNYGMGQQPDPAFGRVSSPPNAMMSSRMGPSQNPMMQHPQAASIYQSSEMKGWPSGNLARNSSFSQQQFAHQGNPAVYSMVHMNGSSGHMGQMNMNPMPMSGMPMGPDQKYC
Chain of Nuclear receptor subfamily 5 group A member 2 (Homo sapiens) (O00482 whole entry, looked up): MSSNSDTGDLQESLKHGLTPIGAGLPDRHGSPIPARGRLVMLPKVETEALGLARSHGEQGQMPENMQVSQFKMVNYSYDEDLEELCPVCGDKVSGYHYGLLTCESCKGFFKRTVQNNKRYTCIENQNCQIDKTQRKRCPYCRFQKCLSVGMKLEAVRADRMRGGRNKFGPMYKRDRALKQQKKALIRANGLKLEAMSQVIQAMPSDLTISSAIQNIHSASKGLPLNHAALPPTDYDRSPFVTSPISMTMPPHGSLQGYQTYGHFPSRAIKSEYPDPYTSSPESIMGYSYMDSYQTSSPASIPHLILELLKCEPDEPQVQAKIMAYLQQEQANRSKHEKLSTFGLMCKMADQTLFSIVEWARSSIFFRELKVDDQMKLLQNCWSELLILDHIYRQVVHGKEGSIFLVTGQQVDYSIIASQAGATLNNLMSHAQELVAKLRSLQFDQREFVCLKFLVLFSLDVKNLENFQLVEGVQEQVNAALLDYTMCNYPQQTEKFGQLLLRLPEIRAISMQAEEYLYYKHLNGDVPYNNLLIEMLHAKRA
Chain of Nuclear receptor coactivator 1 (Homo sapiens) (Q15788 whole entry, looked up, the tested form may be a part): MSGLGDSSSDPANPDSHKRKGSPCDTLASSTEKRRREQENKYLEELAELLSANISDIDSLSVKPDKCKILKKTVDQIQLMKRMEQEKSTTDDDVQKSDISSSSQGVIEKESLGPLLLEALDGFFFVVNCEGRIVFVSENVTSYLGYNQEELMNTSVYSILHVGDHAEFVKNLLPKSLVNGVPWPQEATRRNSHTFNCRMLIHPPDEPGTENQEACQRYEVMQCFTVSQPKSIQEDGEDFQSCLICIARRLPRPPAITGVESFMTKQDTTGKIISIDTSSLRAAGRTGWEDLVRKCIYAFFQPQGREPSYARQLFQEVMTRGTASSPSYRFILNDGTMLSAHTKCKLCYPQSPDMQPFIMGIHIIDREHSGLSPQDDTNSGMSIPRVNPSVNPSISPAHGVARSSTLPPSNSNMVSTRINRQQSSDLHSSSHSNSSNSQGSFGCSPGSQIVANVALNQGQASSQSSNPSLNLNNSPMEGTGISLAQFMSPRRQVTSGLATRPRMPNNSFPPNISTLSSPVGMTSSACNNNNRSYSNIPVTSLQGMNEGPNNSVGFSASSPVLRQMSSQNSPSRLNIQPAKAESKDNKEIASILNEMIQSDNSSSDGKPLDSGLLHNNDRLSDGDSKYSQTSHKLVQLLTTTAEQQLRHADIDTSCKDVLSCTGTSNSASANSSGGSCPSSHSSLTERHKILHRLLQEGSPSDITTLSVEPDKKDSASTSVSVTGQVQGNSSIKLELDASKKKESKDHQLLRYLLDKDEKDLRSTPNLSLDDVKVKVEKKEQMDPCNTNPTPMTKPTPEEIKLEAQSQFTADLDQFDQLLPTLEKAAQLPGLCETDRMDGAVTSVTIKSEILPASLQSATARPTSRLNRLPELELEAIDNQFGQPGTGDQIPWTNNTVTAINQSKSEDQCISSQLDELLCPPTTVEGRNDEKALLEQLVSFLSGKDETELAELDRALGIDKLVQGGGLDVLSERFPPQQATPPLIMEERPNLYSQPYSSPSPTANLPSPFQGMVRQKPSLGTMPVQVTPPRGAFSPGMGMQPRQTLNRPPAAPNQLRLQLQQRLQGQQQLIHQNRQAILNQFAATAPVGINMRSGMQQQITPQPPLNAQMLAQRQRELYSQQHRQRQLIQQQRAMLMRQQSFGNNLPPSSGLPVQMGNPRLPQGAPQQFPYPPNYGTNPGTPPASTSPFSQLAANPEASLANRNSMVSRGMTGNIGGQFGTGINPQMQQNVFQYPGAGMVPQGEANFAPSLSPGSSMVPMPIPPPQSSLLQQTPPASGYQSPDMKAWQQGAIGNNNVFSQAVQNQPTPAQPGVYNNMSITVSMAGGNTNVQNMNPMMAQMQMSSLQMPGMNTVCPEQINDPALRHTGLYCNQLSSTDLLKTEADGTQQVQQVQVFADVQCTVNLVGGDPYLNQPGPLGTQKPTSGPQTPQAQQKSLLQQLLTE

Nc1ccc(S(=O)(=O)NNC(=O)C(=O)NNc2ccccc2)cc1
inactive: [1] 12.2% | [2] 8.16% | [3] -15.5% | [4] 18.5% | [5] 5.29% | [6] 18.9% | [7] 17.6%
active: [8] 39.2%

C=C1C(=O)c2sccc2C(c2ccc(OC)c(OC)c2)C1COC(C)=O (stereo unspecified)
active: [1] 67.7% | [2] 59% | [4] 58.4% | [5] 69.8% | [6] 95.4% | [7] 92.8% | [8] 82.4%
inactive: [3] 6.09%

Cc1ccc2ccc3ccc(C)nc3c2n1
active: [2] 70.6% | [4] 68.2% | [5] 77.2% | [6] 85.8% | [7] 87.4% | [8] 68.9%
inactive: [1] 42.1% | [3] 44.8%

CC(NC(=O)Nc1nnc(C(F)(F)F)s1)(C(F)(F)F)C(F)(F)F
inactive: [3] 37.6%
active: [1] 52.9% | [2] 72% | [4] 79.1% | [5] 74.9% | [6] 99.7% | [7] 89.4% | [8] 93%

CC(=O)Nc1ccc(SCC(=O)c2cc(C)n(Cc3cccs3)c2C)cc1
active: [1] 52.1% | [2] 40.1%
inactive: [3] -1.59% | [4] 5.47% | [5] -55.3% | [6] -90.8% | [7] -25.9% | [8] -31.9%

CC(=NNC(=S)N1CC2CCC(CC2)C1)c1ccccn1
active: [2] 54.8% | [4] 49.8% | [5] 59.4% | [6] 98.3% | [7] 77.3% | [8] 64.6%
inactive: [1] 35.5% | [3] 1.55%

N=c1c2c(n(Cc3cccc(Cl)c3)c3c1CCC3)CCCC2
inactive: [1] 42.1% | [3] 40.5%
active: [2] 65.2% | [4] 73.9% | [5] 53.3% | [6] 108% | [7] 83.8% | [8] 85.4%

N#Cc1cc2c(nc1SCC(=O)N1CCOCC1)CCCCC2
inactive: [1] 21.1% | [2] 21.5% | [3] -34.5% | [4] -17.9% | [5] -55% | [6] -116% | [7] -87.7% | [8] -62.9%

CC1(C)CC(N2CCCC2)=CC(=[N+]2CCCCCC2)C1
active: [2] 49.5% | [4] 52.1% | [6] 95% | [7] 61.3% | [8] 60.9%
inactive: [1] 23% | [3] -16.2% | [5] 0.24%

Cc1cccc(C(=O)Nc2sc3c(c2C(=O)O)CCCC3)c1
inactive: [1] 37.5% | [3] 25.5%
active: [2] 59.1% | [4] 58.2% | [5] 53.6% | [6] 85.8% | [7] 82.3% | [8] 68.9%

COc1ccc(/C=C/c2cc(-c3ccc(C)cc3)o[n+]2C)cc1
active: [1] 65.6% | [2] 74.6% | [3] 56.2% | [4] 71.5% | [5] 62.3% | [6] 98.9% | [7] 89.8% | [8] 83.6%

CC(=NNC(=S)Nc1ccccc1Cl)c1ccccn1
active: [2] 71.8% | [4] 73% | [5] 84.3% | [6] 106% | [7] 91.1% | [8] 83.9%
inactive: [1] 41.9% | [3] 18.6%

CCOc1ccc(-n2c(-c3ccc(OC)cc3)c[n+]3c2CCCCC3)cc1
inactive: [3] 36.2%
active: [1] 46.6% | [2] 67.5% | [4] 63.9% | [5] 52.9% | [6] 109% | [7] 83.9% | [8] 90.3%

CCCCCCCn1c2c(c(=N)c3ccccc31)CCC2
active: [1] 71.2% | [2] 79.5% | [3] 61.5% | [4] 79.1% | [5] 70.8% | [6] 111% | [7] 91.2% | [8] 94.7%

CCN1/C(=C/c2ccc3cccc(C)c3[n+]2CC)Sc2ccccc21
inactive: [1] 35.1% | [3] 26%
active: [2] 63.3% | [4] 71.4% | [5] 57% | [6] 105% | [7] 77% | [8] 80.5%

CC1CC(C)C[N+](=C2C=C(N3CCCC3)CC(C)(C)C2)C1 (stereo unspecified)
inactive: [1] 26.9% | [3] 28.9%
active: [2] 66.7% | [4] 71.5% | [5] 38.9% | [6] 110% | [7] 79.1% | [8] 91.2%

COCCn1c(C)cc(C(=O)COC(=O)c2ccccc2Br)c1C
inactive: [3] 46.2% | [6] -4.05% | [8] 16.6%
active: [1] 71.7% | [2] 57% | [4] 36.7% | [5] 57.1% | [7] 50.9%
